Screening results: PubChem BioAssay, The Scripps Research Institute Molecular Screening Center
An excerpt weighted towards active compounds, which were near 2.3% of everything screened.
CHO-K1 Ca antag: counter-screen for M1 antagonists: effect in parental CHO-K1 cells; inhibition, % at 3 µM; actives 0.6% (n = 360,000); ATP-induced calcium, Fluo-8 fluorescence; AID 602250;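 active = inhibition above a per-plate cutoff, the plate's mean sample inhibition plus 3 SD, cut at about 24% in these data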;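 also: 0% = DMSO plus EC80 ATP and 100% = DMSO alone without ATP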
CHRM1 antagonist: human M1 muscarinic receptor antagonists, primary screen, CHO-K1 cells, Fluo-8 calcium fluorescence, 1536-well; inhibition, % at 3 µM; actives 1.3% (n = 360,000); CHO-K1 hM1, ACh EC80 antagonist; Muscarinic acetylcholine receptor M1 (Homo sapiens), P11229;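 active = percent inhibition above its own plate's cutoff, namely the mean of that plate's compound wells plus 3 SD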;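 also: peak over basal fluorescence ratio during 140 s after agonist addition; 0% = ACh EC80 plus DMSO and 100% = DMSO alone without agonist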
Target sequence (P11229 whole entry, looked up): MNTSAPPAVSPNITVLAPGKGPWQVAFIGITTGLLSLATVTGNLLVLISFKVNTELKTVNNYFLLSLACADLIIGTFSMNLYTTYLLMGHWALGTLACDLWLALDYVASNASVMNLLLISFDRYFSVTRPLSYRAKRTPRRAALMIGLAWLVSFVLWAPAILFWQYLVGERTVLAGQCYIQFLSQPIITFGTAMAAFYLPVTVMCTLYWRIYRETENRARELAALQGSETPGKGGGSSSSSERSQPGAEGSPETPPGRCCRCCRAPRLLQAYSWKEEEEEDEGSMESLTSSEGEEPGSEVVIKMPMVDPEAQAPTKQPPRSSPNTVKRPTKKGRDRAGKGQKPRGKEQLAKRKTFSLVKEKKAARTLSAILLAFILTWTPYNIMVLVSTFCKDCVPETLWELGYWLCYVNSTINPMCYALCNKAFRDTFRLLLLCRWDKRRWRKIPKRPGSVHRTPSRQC
CHRM1 PAM: human M1 muscarinic receptor positive allosteric modulators, primary screen, CHO-K1 cells, Fluo-8 calcium fluorescence, 1536-well. CHO-K1 hM1, ACh EC20; 0% = ACh EC20, 100% = maximal ACh. activation, % at 3 µM. actives 0.088% (n = 360,000). Muscarinic acetylcholine receptor M1 (Homo sapiens), P11229. AID 588819, 2011; in the data active = activation above about 19%, passing the limit was not always enough
M1 ag parental: counter-screen for M1 agonists: effect in parental CHO-K1 cells; Fluo-8 calcium fluorescence; scaled to maximal ATP response, vehicle zero; activation, % at 3 µM; actives 0.48% (n = 360,000); AID 602248, 2012; in the data active = activation above about 15%;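 also: untransfected CHO-K1 host cells lacking M1 receptor as counterscreen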
M1 ag: human M1 muscarinic receptor agonists, primary screen, Fluo-8 calcium fluorescence, CHO-K1 cells, HTS. Muscarinic acetylcholine receptor M1 (Homo sapiens), P11229. CHO-K1 hM1, agonist mode; 0% DMSO, 100% acetylcholine EC100. activation, % at 3 µM. actives 0.33% (n = 360,000);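 active = activation above the run's mean compound activation plus 3 SD, cut at about 16% in these data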;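 also: peak over basal fluorescence ratio within a 140 s kinetic read after compound addition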
CHO-K1 Ca PAM: nonselective calcium activators in parental CHO-K1 cells, primary screen, counter-screen for M1 PAM project, cell-based, Fluo-8 calcium fluorescence, full deck, 1536-well; ATP EC20; 0% at ATP EC20, 100% at ATP max; activation, % at 3 µM; actives 0.02% (n = 360,000); AID 602247, 2012;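 active = activation above the run cutoff, the mean activation of all test compounds plus 3 SD, cut at about 40% in these data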;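 also: peak over basal fluorescence ratio in a 140 s read after ATP addition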
Numbers without * were called inactive; nt = not tested or not shown.

SMILES	CHO-K1 Ca antag	CHRM1 antagonist	CHRM1 PAM	M1 ag parental	M1 ag	CHO-K1 Ca PAM
COc1cc(/C=C2\SC(=S)N(NC(=O)c3ccc(O)c(OC)c3)C2=O)ccc1O	8.5	24.8	-11.3	17.1*	26.8*	7.8
C[C@H](CO)N1C[C@H](C)[C@@H](CN(C)Cc2ccccc2)OCc2cnnn2CCCC1=O	12.8	-3.4	1.3	0.0	-6.9	-8.4
CCOC(=O)C1=C[C@@H](C(C)(C)C)N(S(=O)(=O)c2ccc(C)cc2)[C@H]1c1ccc(Cl)c(Cl)c1	21.8	1.3	1.8	3.0	-0.9	0.5
CN(CC(=O)Nc1ccc(Cl)cc1)C(=O)CN1C(=O)C2CCCCC2C1=O (stereo not drawn)	-9.7	-13.9	10.3	1.5	-1.5	23.6
CN1C(=O)CCS(=O)(=O)C1c1ccc(Cl)c(Cl)c1 (stereo not drawn)	5.2	-13.0	13.2	0.7	-1.8	4.2
CCN(Cc1ccccc1)C(=O)COC(=O)Cc1c[nH]c2ccccc12	25.4*	3.3	-0.3	4.8	-3.4	-12.7
Cc1oc(C(C)(C)C)cc1C(=O)NCc1ccc2c(c1)OCO2	-2.3	-7.1	2.4	4.4	-2.3	12.3
CN1CCN(c2ccc(Cl)cc2NS(=O)(=O)c2ccccc2Cl)CC1	1.7	35.9*	-19.0	1.6	-2.9	13.8
O=C(COC(=O)c1c2c(nc3ccccc13)CCN(Cc1ccccc1)C2)Nc1c(F)cccc1F	2.5	35.6*	-13.1	6.5	-2.1	4.4
Cc1c(C(=O)NCc2ccc(Cl)c(Cl)c2)sc(=O)n1Cc1ccc(S(=O)(=O)N(C)C)cc1	-4.6	13.0	-9.8	6.9	-1.3	9.1
O=C(NC1CCN(Cc2ccccc2)CC1)C1CCN(c2nnc(-n3cccc3)s2)CC1	-0.9	51.0*	-19.2	-0.2	-13.9	4.0
CCc1ccc2oc(C(=O)Nc3nonc3CC)c(C)c2c1	-8.6	-12.5	-0.6	-0.2	-4.3	-0.2
O=S1(=O)N=C(N2CCc3ccccc3C2)c2ccccc21	2.2	36.4*	-16.2	0.7	-5.0	-3.4
CC(C)C1CC(CCN)(c2ccccc2)CCO1 (stereo not drawn)	-7.3	73.6*	-11.6	0.3	-4.7	16.7
N#CC1=C(N)SC(N)=C(C#N)C1Cc1ccccc1	-10.4	-0.1	-4.0	7.4	6.0	9.3
Cc1ccc(S(=O)(=O)N2C[C@H]3C(=O)C[C@@H](c4ccccc4)N(S(=O)(=O)c4ccc(C)cc4)[C@H]3C[C@H]2c2ccccc2Cl)cc1	6.7	1.0	-1.5	0.5	-2.8	10.9
C=CCn1c(C(O)c2ccccc2)nc2ccccc21 (stereo not drawn)	-10.4	-13.9	6.5	0.2	-3.5	18.9
COc1ccc(Cl)cc1S(=O)(=O)NC(C)c1cnn(-c2ccccn2)c1C (stereo not drawn)	4.6	-6.5	-0.7	2.9	1.9	-3.4
CCOc1ccc(NS(=O)(=O)c2ccc(C(=O)NCc3ccncc3)cc2)cc1	-9.7	-7.6	14.0	7.4	12.0	27.9
Cc1cccc(/C=N/NC(=O)c2ccc(Br)cc2)c1	6.6	3.5	5.1	17.1*	-6.9	14.7
Cc1cc(/C=C(\C#N)C(=O)NCc2ccco2)c(C)n1-c1cccnc1	-15.9	-8.9	1.9	5.4	-2.3	19.9
O=C1NC[C@H](CCCCN2CCN(CC3CCCCC3)C(=O)C2=O)N(CC2CCCCC2)C1=O	-20.8	nt	nt	1.2	nt	13.9
O=C(O)c1cccc(NC(=S)N/N=C/c2ccccc2OCc2ccc(Br)cc2)c1	27.0*	13.8	-9.2	1.2	-5.7	-13.3
Cc1ccc(/C=C2\SC(N3CCN(C(c4ccccc4)c4ccccc4)CC3)=NC2=O)o1	-10.8	51.9*	-26.2	1.1	-10.8	20.6
COc1ccc(Cc2nnc(SC)n2-c2ccc(F)cc2)cc1OC	-11.0	-7.7	10.9	1.5	-2.7	27.2
CC(=O)Nc1ccc(NC(=O)C(C)Oc2ccccc2F)cc1 (stereo not drawn)	23.9*	5.1	6.3	-0.3	-1.9	-4.7
